Consider 57 molecules from the supplement of paper PMC7724964.

Sequences and labels used below:
B1: unnamed (peptide)
chain: SDWLSTVWEHPMDWGA
B2: unnamed (peptide)
chain: PGSENEAEYWFNIMRQ
B3: unnamed (peptide)
chain: QWEFEHDATLLVLEQM
B4: unnamed (peptide)
chain: WWEAPWAMEMLDEETG
B5: unnamed (peptide)
chain: DWQGDHVHFWDLITME
B6: unnamed (peptide)
chain: VSYEWWMPGDTQMMEV
B7: unnamed (peptide)
chain: YHYIAEVPEQFVDMHR
B8: unnamed (peptide)
chain: IPDWLVDYEWGQWVEG
B9: unnamed (peptide)
chain: ITAEWQAREEYKLRVQ
B10: unnamed (peptide)
chain: PNHWFVIPIGEWYQKI
B11: unnamed (peptide)
chain: MPFDHWTMDDVEMLVL
B12: unnamed (peptide)
chain: MLPFQDWYTQDDVLMN
B13: unnamed (peptide)
chain: EDSGLEWFMQWSHGYV
B14: unnamed (peptide)
chain: DAHWWEEPWFIKSQEE
B15: unnamed (peptide)
chain: ALEMTMEQWTYFLQEW
B16: unnamed (peptide)
chain: DVEPLWSQWVTWDWQE
B17: unnamed (peptide)
chain: DMTRAVFWEFWDHLDV
B18: unnamed (peptide)
chain: EWSWSDSMHQFMNENT
B19: unnamed (peptide)
chain: YNELEPEVAAWWWQYV
B20: unnamed (peptide)
chain: SHITLIHEPPYGWTTN
B21: unnamed (peptide)
chain: DVPPLWMMAEYSFPWE
B22: unnamed (peptide)
chain: RQYKWWEWLVVQQPKA
B23: unnamed (peptide)
chain: TQAFQHDHFWESLVMF
B24: unnamed (peptide)
chain: QHMHFVMLDEIMYGMW
B25: unnamed (peptide)
chain: WETWFEQKEVLIDAYY
B26: unnamed (peptide)
chain: IVVGDWENEWFAHLVK
B27: unnamed (peptide)
chain: VPWGDAQFSWPVEWMI
B28: unnamed (peptide)
chain: HWVIPWETVPAPHEFH
B29: unnamed (peptide)
chain: SLDQSDIRHIFYWMEW
B30: unnamed (peptide)
chain: WVWDYSQDQWVPASVQ
B31: unnamed (peptide)
chain: WGSLDWEVALKPPVEF
B32: unnamed (peptide)
chain: HAWWYNENLDQWVDTS
B33: unnamed (peptide)
chain: FYIYDTWVEWPPVVTV
B34: unnamed (peptide)
chain: SMEWWSKGDVSLIDIS
B35: unnamed (peptide)
chain: DAEMQDFIMAWWPELV
B36: unnamed (peptide)
chain: QWPTYSQWMTRDEILI
B37: unnamed (peptide)
chain: NEWDIPLLDLTMLPWA
B38: unnamed (peptide)
chain: VMTLTELQDWLNAAYV
B39: unnamed (peptide)
chain: YQMTDWTTWEHFMHMT
B40: unnamed (peptide)
chain: PQQHFWEMDVPMIQLW
B41: unnamed (peptide)
chain: WRWDEYDHQFVEEVQM
B42: unnamed (peptide)
chain: HEEGMAEQWFWLHFAP
B43: unnamed (peptide)
chain: TVSVTNIDMDMLSFLL
B44: unnamed (peptide)
chain: WSLMDDVSPWWEMEQI
B45: unnamed (peptide)
chain: HDVEPIWSMPWWQMDY
B46: unnamed (peptide)
chain: YMMDQHAWELLMTMMA
B47: unnamed (peptide)
chain: QVAMSEQSLNYFLTLL
B48: unnamed (peptide)
chain: SVPWYSEPWAIDMMSF
B49: unnamed (peptide)
chain: WEEWTNWASPPHEYRF
B50: unnamed (peptide)
chain: YRYIAEVPEQFVDMHR
B51: unnamed (peptide)
chain: GNHIWYWDQDEKLLEL
B52: unnamed (peptide)
chain: YHDTGLSNEWFMIRYF
B53: unnamed (peptide)
chain: PDVLQQLWEAMRSENW
B54: unnamed (peptide)
chain: AWQISEEWKVREAYQQ
B55: unnamed (peptide)
chain: NWWHSDLQPPQEWQDE
B56: unnamed (peptide)
chain: SPPQDVPPLWEYYHIW
B57: unnamed (peptide)
chain: MEVMPPQGFQDAFLST

HSPA8 394-614 HSP70 (domain begin residue: 394, domain end residue: 614), P11142, sequence (P11142 whole entry, looked up, tested part not stated): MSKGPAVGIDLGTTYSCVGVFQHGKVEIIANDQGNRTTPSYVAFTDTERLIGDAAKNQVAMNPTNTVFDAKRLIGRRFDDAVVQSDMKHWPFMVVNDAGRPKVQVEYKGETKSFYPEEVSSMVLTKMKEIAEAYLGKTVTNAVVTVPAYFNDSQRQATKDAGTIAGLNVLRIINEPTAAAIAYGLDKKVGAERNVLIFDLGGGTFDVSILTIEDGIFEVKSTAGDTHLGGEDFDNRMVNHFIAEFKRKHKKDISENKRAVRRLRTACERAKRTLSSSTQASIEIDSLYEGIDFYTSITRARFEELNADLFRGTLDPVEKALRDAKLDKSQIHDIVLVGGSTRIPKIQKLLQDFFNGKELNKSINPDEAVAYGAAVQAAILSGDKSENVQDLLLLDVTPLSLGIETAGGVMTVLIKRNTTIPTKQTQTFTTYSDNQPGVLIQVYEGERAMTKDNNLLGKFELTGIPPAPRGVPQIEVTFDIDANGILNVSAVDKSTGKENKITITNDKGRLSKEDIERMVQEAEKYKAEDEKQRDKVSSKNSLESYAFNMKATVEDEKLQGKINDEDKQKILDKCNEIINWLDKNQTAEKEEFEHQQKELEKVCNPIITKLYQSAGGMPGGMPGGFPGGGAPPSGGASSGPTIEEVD
GNAI1 2-354 G-alpha (domain begin residue: 2, domain end residue: 354), P63096, sequence (P63096 whole entry): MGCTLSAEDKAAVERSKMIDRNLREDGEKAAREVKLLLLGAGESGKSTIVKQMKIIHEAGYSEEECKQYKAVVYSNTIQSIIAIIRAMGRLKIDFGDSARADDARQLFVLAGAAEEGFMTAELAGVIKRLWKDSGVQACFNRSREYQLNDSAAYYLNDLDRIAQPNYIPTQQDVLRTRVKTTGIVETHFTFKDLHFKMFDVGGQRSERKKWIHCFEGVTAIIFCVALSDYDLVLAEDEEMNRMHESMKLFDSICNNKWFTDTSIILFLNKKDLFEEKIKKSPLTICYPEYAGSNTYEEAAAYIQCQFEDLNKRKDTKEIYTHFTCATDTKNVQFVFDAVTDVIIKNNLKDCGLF
HGS 1-154 VHS (domain begin residue: 1, domain end residue: 154), O14964, sequence (O14964 whole entry): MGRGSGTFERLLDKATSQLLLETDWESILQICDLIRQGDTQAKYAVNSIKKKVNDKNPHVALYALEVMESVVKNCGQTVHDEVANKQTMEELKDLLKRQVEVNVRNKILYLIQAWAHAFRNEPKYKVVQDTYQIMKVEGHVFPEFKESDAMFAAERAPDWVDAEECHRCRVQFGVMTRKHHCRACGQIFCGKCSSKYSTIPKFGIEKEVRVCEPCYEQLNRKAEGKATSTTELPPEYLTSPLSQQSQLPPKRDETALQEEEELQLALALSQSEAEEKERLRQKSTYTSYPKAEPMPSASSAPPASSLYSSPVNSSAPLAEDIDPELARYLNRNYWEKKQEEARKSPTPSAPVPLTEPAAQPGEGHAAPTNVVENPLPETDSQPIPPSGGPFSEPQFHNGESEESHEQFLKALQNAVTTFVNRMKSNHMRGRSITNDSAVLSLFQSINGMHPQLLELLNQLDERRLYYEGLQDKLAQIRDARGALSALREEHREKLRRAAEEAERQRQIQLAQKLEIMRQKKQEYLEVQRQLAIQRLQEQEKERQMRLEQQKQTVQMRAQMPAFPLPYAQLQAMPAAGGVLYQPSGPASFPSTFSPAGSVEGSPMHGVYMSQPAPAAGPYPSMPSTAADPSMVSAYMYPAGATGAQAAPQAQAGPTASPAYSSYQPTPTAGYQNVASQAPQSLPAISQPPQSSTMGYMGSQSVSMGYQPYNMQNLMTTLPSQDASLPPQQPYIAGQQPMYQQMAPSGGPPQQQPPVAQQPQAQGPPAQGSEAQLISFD

One assay addresses T1, HOMER2 1-111 WH1 (domain begin residue: 1, domain end residue: 111), Q9NSB8.
T1 chain: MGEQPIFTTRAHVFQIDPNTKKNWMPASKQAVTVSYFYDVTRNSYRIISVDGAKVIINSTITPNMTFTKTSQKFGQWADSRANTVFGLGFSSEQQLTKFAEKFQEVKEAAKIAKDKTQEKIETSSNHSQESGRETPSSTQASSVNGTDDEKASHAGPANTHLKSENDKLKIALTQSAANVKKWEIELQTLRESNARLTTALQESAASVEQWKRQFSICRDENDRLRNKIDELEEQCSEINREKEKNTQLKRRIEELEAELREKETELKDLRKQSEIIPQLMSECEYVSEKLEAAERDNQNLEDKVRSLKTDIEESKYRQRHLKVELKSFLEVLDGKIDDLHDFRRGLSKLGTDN
Briefly: phage ELISA signal ratio (GST-PRM binding over GST background); higher = stronger binding of peptide-phage to the PRM. The gist of the method: (§1)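 Each value is the phage ELISA signal on the glutathione S-transferase (GST)-domain fusion divided by the signal on GST alone. Human peptide recognition domains were expressed in 96-well plates, fused to the C-terminus of GST, and selected against an M13 phage library carrying randomized, cysteine-free, glycine-flanked hexadecapeptides on the gene-8 major coat protein. After five selection rounds, approximately 48 individual clones from rounds 4 and 5 were tested by phage ELISA, and positive clones were sequenced.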
Take B1: the “phage ELISA signal ratio” value is 13.5.
Take B20: the “phage ELISA signal ratio” value was 14.3.
For the molecule B28, the “phage ELISA signal ratio” value came out at 15.2.
Still for that read-out and setting: to B31 belongs 17.9; to B49, 10.2; to B50, 15.5.

For the next assay, the target named is T2, GNAZ 2-355 G-alpha (domain begin residue: 2, domain end residue: 355), P19086.
T2 chain: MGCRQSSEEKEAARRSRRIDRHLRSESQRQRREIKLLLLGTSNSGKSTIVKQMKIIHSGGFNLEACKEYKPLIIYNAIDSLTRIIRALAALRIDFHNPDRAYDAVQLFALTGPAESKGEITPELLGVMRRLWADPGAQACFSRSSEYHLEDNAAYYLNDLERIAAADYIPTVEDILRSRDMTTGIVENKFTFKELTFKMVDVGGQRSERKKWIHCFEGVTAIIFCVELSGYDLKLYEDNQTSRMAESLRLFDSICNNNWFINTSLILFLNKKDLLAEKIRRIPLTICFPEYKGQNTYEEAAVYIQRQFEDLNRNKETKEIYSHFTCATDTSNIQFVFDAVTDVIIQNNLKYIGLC
The description is as above. The procedure, abridged: as §1
As to B2, the “phage ELISA signal ratio” value stood at 19.7.
The same measure, in the same setting: to B3 belongs 26.5; to B6, 11.2; to B11, 17.5.
With B12, the “phage ELISA signal ratio” value came out at 17.6.
Turning to B13, the “phage ELISA signal ratio” value is 13.9.
On to B16, for which the “phage ELISA signal ratio” value is 11.1.
Regarding B17, the “phage ELISA signal ratio” value was found to be 7.78.
Same read-out and setting: to B18 belongs 27.6; to B21, 5.11; to B25, 14.6.
In the case of B30, the “phage ELISA signal ratio” value stood at 17.2.
The same measure, in the same setting: the result for B32 reads 16.7.
With B34, the “phage ELISA signal ratio” value came to 4.45.
Still for that read-out and setting: to B36 belongs 3.11; to B37, 8.79.
Same read-out and setting: the result for B40 reads 8.66.
On the same count and under the same terms, to B41 belongs 25.2; to B42, 11.9; to B44, 20.5.
Consider B45, for which the “phage ELISA signal ratio” value amounted to 17.6.
Regarding B51, the “phage ELISA signal ratio” value amounted to 30.4.
Same read-out and setting: to B56 belongs 32.1.

A further assay addresses GNAI1 2-354 G-alpha (domain begin residue: 2, domain end residue: 354), P63096. Described as above. The gist of the method: as §1
For the molecule B4, the “phage ELISA signal ratio” value is 16.6.
As for B8, the “phage ELISA signal ratio” value came out at 31.6.
The same measure, in the same setting: to B14 belongs 13.8; to B26, 4.48.
On the same count and under the same terms, to B48 belongs 49.6; to B52, 18.

For a further assay, the target named is T3, HNF4A 148-377 Hormone_recep (domain begin residue: 148, domain end residue: 377), P41235.
T3 chain: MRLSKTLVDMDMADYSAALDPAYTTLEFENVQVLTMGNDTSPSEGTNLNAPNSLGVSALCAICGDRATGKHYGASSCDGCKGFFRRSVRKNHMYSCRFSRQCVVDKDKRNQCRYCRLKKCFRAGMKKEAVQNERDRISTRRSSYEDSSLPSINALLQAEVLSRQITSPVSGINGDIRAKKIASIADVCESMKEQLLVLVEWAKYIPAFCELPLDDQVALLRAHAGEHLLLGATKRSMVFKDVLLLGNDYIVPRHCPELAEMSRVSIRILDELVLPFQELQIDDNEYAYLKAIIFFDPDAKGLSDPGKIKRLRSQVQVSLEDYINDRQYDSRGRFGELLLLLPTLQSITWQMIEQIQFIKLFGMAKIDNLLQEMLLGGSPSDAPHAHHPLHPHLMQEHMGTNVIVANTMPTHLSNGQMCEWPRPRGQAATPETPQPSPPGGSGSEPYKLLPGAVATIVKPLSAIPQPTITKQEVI
The assay is described as above. The procedure, abridged:
as §1
On to B5, for which the “phage ELISA signal ratio” value was determined as 10.8.

For another assay, the target named is T4, HOMER3 1-118 WH1 (domain begin residue: 1, domain end residue: 118), Q9NSC5.
T4 chain: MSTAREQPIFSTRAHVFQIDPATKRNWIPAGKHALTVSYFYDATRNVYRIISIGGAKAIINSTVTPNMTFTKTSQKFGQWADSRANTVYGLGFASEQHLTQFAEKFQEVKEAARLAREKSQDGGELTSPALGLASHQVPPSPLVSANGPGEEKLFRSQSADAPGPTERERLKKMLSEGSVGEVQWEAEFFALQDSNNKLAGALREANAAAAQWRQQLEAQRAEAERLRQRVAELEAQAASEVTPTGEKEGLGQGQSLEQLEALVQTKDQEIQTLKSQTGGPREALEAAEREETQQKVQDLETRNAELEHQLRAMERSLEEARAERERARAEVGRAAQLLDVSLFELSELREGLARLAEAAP
Described as above. The gist of the method:
as §1
Regarding B7, the “phage ELISA signal ratio” value was 10.5.
On the same count and under the same terms, to B22 belongs 5.84.
With B23, the “phage ELISA signal ratio” value amounted to 4.73.

The target of the next assay is T5, GNAQ 2-359 G-alpha (domain begin residue: 2, domain end residue: 359), P50148.
T5 chain: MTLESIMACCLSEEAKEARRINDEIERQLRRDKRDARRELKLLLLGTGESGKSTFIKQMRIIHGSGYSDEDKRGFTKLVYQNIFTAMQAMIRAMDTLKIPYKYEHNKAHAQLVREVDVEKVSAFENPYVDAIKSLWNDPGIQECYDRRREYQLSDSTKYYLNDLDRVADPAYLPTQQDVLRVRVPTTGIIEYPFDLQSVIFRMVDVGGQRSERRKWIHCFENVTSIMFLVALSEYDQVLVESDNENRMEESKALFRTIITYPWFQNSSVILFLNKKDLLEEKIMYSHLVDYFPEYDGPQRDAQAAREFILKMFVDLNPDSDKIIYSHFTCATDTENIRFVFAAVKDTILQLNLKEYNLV
The description is as above. The procedure, abridged:
as §1
For the molecule B9, the “phage ELISA signal ratio” value is 29.2.
As for B54, the “phage ELISA signal ratio” value is 25.5.

Another assay addresses HGS 1-154 VHS (domain begin residue: 1, domain end residue: 154), O14964. The description is as above. The gist of the method:
as §1
Consider B10, for which the “phage ELISA signal ratio” value came out at 15.9.

In the next assay the target is HSPA9 438-651 HSP70 (domain begin residue: 438, domain end residue: 651), P38646. Described as above. The gist of the method: as §1
HSPA9 438-651 HSP70 (domain begin residue: 438, domain end residue: 651), P38646, sequence (P38646 whole entry): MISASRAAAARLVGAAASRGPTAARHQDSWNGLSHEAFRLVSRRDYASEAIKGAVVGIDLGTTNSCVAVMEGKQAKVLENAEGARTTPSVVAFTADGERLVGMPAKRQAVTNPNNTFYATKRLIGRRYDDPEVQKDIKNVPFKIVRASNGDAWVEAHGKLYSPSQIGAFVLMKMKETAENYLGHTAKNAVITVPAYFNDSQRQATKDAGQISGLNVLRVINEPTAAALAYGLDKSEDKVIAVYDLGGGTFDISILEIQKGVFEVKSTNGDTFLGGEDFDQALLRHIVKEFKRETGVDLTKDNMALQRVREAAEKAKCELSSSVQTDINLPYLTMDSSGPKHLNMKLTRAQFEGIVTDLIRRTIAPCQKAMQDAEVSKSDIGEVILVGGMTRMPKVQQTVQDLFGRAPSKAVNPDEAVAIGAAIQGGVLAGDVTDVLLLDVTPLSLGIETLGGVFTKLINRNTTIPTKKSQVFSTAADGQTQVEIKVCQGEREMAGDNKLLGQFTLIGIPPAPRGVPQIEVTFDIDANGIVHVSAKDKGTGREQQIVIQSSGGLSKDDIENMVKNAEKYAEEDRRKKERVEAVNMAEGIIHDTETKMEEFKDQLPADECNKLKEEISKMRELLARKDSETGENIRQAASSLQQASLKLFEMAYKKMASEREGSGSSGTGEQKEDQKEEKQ
Take B15: the “phage ELISA signal ratio” value worked out at 10.8.
Still for that read-out and setting: the result for B27 reads 8.49.
On the same count and under the same terms, the result for B33 reads 6.36.
Same read-out and setting: the result for B38 reads 15; that for B39, 6.13.
As for B43, the “phage ELISA signal ratio” value stood at 15.
For B46, the “phage ELISA signal ratio” value was 16.4.
The same measure, in the same setting: the result for B47 reads 3.89.

Another assay addresses HSPA8 394-614 HSP70 (domain begin residue: 394, domain end residue: 614), P11142. The description is as above. The gist of the method:
as §1
For the molecule B19, the “phage ELISA signal ratio” value turned out to be 8.35.
The same measure, in the same setting: the result for B24 reads 23.6.
Regarding B29, the “phage ELISA signal ratio” value was found to be 10.4.
On the same count and under the same terms, to B35 belongs 8.68; to B53, 20.4.

A further assay concerns the target T6, HOMER1 1-163 WH1 (domain begin residue: 1, domain end residue: 163), Q86YM7.
T6 chain: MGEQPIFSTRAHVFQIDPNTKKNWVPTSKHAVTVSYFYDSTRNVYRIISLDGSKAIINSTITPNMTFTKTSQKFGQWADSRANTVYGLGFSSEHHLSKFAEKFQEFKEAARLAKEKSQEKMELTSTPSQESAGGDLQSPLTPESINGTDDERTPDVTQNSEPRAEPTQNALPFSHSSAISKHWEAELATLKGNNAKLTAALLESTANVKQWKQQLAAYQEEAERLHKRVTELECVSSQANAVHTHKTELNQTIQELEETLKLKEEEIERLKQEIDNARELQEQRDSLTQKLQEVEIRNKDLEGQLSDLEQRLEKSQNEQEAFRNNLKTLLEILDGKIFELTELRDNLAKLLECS
The assay is described as above. The procedure, abridged:
as §1
Take B55: the “phage ELISA signal ratio” value was 4.77.
On the same count and under the same terms, the result for B57 reads 4.78.
